The record followed here is the supplement of paper PMC6555819.

One test deals with PPARg:RXRa DBDmut IVT, anti-RXR (DBD mutation: RXRa K156A/R161A, NR concentration 270 nM, RXRa partner concentration 90 nM). The test can be described thus: PBM binding z-score (relative to random genomic background probes); higher = stronger binding; sequences stand for … in GC…GCGATTGACAGCGTAGAATGAAGG
Summed up: (§1)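 Binding z-scores take random background probes as their reference. They come from custom Agilent 4×180K protein-binding microarrays incubated 1 h with ligand-free nuclear receptor dimers, with antibodies against each partner (one per run) detecting binding. Scanned fluorescence was regression-normalized.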
In turn, CCGACTGGGGAAAAGGTTACCATACTCAGTACGA came in with a PBM binding z-score of 0.816.
CAAACGAGGGCATGAGTTGATAGCAAATGCCGAT: the PBM binding z-score turned out to be 2.71.
Same read-out and setting: under TTACCAAAGTGAGCTGAGGTCGTTGATCCAACTC stands -0.795.
Still for that read-out and setting: under TCGAGTAGGTTAGTGGCATTCAGAATGGCGTCGA stands 2.03.
In turn, CCAGACAGGTGAGAAGGTAATTCAGCCTCGATTA returned a PBM binding z-score of 1.14.
CGTCCAAGGTCAGCAGGTCAGTGTAAGCGACGTG registered a PBM binding z-score of 2.97.
The same measure, in the same setting: for GCAGACAGGTGAAACGAAGGTAACTCAGGGTGGC the value was 0.963.
As to GCGATTGGGGCATCAGCAGGTTACCATAACTTAA, the PBM binding z-score came to 1.79.
Consider CCTTACGGGTCACTCCGGGTTATAGCATCGGAGT, for which the PBM binding z-score came to 1.96.
CCTAGCAGGCCTATCTGGGTCACTCAAGGCTTGA: the PBM binding z-score turned out to be 3.65.
On the same count and under the same terms, for ACTCGGAGCACAAAGGTCAGAGCTACGCCAGTGA the value was 0.735.
Same read-out and setting: for AGAGTGAGGTTAAGATCAGGGAAACAGAATACAT the value was 0.514; for CAAACTAGGTCGCGAAAGGTCAAAGTCGAATGAC, 6.96; for CAAACTAGGTCTAAGGTCAAAGTCGAGCCAACCA, 3.97.
Same read-out and setting: under GATACAGGGTCAAGGCCAGAGTTCGCGTATTGAT stands 2.6; under CCTACTAGGCCACGAAAGGTCATTGATTCAGTGA, 6.91.
In turn, AGAATGAGGTTAAGATCAGGGACACAGAATACAT gave a PBM binding z-score of 3.45.
In turn, TCTTGTAGATCTAGCAGGTTAAGAAAGCCTGAGT gave a PBM binding z-score of 1.5.
CCGAGTAGGTTATAGGGCATTCAGGCAACGGTGA: the PBM binding z-score stood at 3.99.
TAGCCTAGGTCTTTCAGGGGCCAGTATAGAAAGC: the PBM binding z-score is -0.411.
As for CCTGGTAGGTCAATGGTCAGCTAAAGCAGCTCGC, the PBM binding z-score came out at 4.64.
With CCTACTGTGCCAAGGTCATTGATCAGTCAAAGCA, the PBM binding z-score came to 3.52.
On the same count and under the same terms, under TCTCGTTGGTCAAAGGTCACACACTCGAAATGCG stands 2.72.
TAGCCTAGGTCATTGGGCCACTATAGTACGCATC gave a PBM binding z-score of 3.5.
Same read-out and setting: for TAGCCTAGGTCATTCAGTGGCCAGTATAGAAAGC the value was 1.37.
Same read-out and setting: under TGAATGAGGTTATAAGATGAGGGAACGTTGCAAA stands 1.09; under CAAACTAGGCCAAAGGTCAAAGTCGAGCCAACCA, 7.14; under GCAGGCAGGTGAAACGCAGGTAACTCAGGGTGGC, 1.12.
On the same count and under the same terms, under CTCGAAAGGTCGGTTGAGGTTAGTATACGGATAA stands -0.0127.
With CCAACTAGGTCAAGGACAGTGAATCTCCGCACGC, the PBM binding z-score stood at 7.53.
The same measure, in the same setting: under CCGACTGGGGCATAAAGGTTACCATACCATCCGG stands 1.89; under ACTAGTTGGTCAGCTGAGGTCAGACACAATTCGG, 1.02.
On the same count and under the same terms, under AGTCAAAGTTCATCTAGGTACCGTAAGATATGCT stands 0.148; under CCGACAGGGGCAAAGGTTACCATACTCAGTACGA, 0.215.
Same read-out and setting: for CCTATTGGGCCATTCAGAGGTCATTGATCATATG the value was 2.6.
For CCTATTAGTTGACCCTAAGGGCAACCGAAGCTCG, the PBM binding z-score was 0.775.
On the same count and under the same terms, for AGTCAAAGTTCCCTAGGTAACGTAAGATTCAGCT the value was -0.23; for TGTAGCAGGCCAGAGGGTCACTCAAGAGGTACGG, -1.03.
Turning to TAGCCTTGGTCAGATCGGGCCAGTATACGCTATA, the PBM binding z-score was -0.7.
On the same count and under the same terms, under ATCCCTAGGTAAAGTTCAGTGAAAGATCGATAGA stands 0.383.

A further test relates to PPARg:RXRa IVT, anti-PPARg (NR concentration 270 nM, RXRa partner concentration 90 nM). The test is described as above. A digest of the protocol:
as §1
Sequence CCGACTGGGGAAAAGGTTACCATACTCAGTACGA came in with a PBM binding z-score of 2.89.
Same read-out and setting: under CAAACGAGGGCATGAGTTGATAGCAAATGCCGAT stands 2.88; under TTACCAAAGTGAGCTGAGGTCGTTGATCCAACTC, -0.309.
The same measure, in the same setting: for TCGAGTAGGTTAGTGGCATTCAGAATGGCGTCGA the value was 1.11.
Same read-out and setting: for CCAGACAGGTGAGAAGGTAATTCAGCCTCGATTA the value was 0.682.
Consider CGTCCAAGGTCAGCAGGTCAGTGTAAGCGACGTG, for which the PBM binding z-score is 3.67.
Same read-out and setting: for GCAGACAGGTGAAACGAAGGTAACTCAGGGTGGC the value was 0.555; for GCGATTGGGGCATCAGCAGGTTACCATAACTTAA, 0.996; for CCTTACGGGTCACTCCGGGTTATAGCATCGGAGT, 3.06.
On the same count and under the same terms, for CCTAGCAGGCCTATCTGGGTCACTCAAGGCTTGA the value was 4.63; for ACTCGGAGCACAAAGGTCAGAGCTACGCCAGTGA, 2.74; for AGAGTGAGGTTAAGATCAGGGAAACAGAATACAT, 1.39.
Still for that read-out and setting: under CAAACTAGGTCGCGAAAGGTCAAAGTCGAATGAC stands 7.13; under CAAACTAGGTCTAAGGTCAAAGTCGAGCCAACCA, 5.92; under GATACAGGGTCAAGGCCAGAGTTCGCGTATTGAT, 3.98.
Take CCTACTAGGCCACGAAAGGTCATTGATTCAGTGA: the PBM binding z-score turned out to be 6.28.
As to AGAATGAGGTTAAGATCAGGGACACAGAATACAT, the PBM binding z-score turned out to be 3.13.
The same measure, in the same setting: under TCTTGTAGATCTAGCAGGTTAAGAAAGCCTGAGT stands 0.0743.
The same measure, in the same setting: for CCGAGTAGGTTATAGGGCATTCAGGCAACGGTGA the value was 4.27.
The same measure, in the same setting: for TAGCCTAGGTCTTTCAGGGGCCAGTATAGAAAGC the value was 0.431.
As to CCTGGTAGGTCAATGGTCAGCTAAAGCAGCTCGC, the PBM binding z-score amounted to 5.35.
The same measure, in the same setting: for CCTACTGTGCCAAGGTCATTGATCAGTCAAAGCA the value was 3.07.
Still for that read-out and setting: under TCTCGTTGGTCAAAGGTCACACACTCGAAATGCG stands 5.29.
Same read-out and setting: for TAGCCTAGGTCATTGGGCCACTATAGTACGCATC the value was 4.5; for TAGCCTAGGTCATTCAGTGGCCAGTATAGAAAGC, 2.7.
For the sequence TGAATGAGGTTATAAGATGAGGGAACGTTGCAAA, the PBM binding z-score is 1.5.
On the same count and under the same terms, for CAAACTAGGCCAAAGGTCAAAGTCGAGCCAACCA the value was 7.78; for GCAGGCAGGTGAAACGCAGGTAACTCAGGGTGGC, 0.912; for CTCGAAAGGTCGGTTGAGGTTAGTATACGGATAA, 0.923.
On the same count and under the same terms, for CCAACTAGGTCAAGGACAGTGAATCTCCGCACGC the value was 7.55.
Still for that read-out and setting: under CCGACTGGGGCATAAAGGTTACCATACCATCCGG stands 3.25; under ACTAGTTGGTCAGCTGAGGTCAGACACAATTCGG, 1.86; under AGTCAAAGTTCATCTAGGTACCGTAAGATATGCT, 2.85.
Regarding CCGACAGGGGCAAAGGTTACCATACTCAGTACGA, the PBM binding z-score turned out to be 3.27.
On the same count and under the same terms, under CCTATTGGGCCATTCAGAGGTCATTGATCATATG stands 2.48.
Same read-out and setting: under CCTATTAGTTGACCCTAAGGGCAACCGAAGCTCG stands 1.82; under AGTCAAAGTTCCCTAGGTAACGTAAGATTCAGCT, 0.612.
The same measure, in the same setting: for TGTAGCAGGCCAGAGGGTCACTCAAGAGGTACGG the value was 1.1; for TAGCCTTGGTCAGATCGGGCCAGTATACGCTATA, -0.297; for ATCCCTAGGTAAAGTTCAGTGAAAGATCGATAGA, 1.01.
